Common to all, as to design: scale not given: direction of the effect not stated beside the values
For test [1], the target named is Protein translocase subunit SecA (Escherichia coli (strain K12)) (UniProt P10408). The test can be described thus: Assay to Identify E. coli SecA ATPase Inhibitors. The settings on record: 30 µM. The format is functional.
Test [2] addresses T1, Ubiquitin-activating enzyme e1, putative (Leishmania donovani (strain BPK282A1)) (UniProt E9BSI1).
T1 sequence (whole entry): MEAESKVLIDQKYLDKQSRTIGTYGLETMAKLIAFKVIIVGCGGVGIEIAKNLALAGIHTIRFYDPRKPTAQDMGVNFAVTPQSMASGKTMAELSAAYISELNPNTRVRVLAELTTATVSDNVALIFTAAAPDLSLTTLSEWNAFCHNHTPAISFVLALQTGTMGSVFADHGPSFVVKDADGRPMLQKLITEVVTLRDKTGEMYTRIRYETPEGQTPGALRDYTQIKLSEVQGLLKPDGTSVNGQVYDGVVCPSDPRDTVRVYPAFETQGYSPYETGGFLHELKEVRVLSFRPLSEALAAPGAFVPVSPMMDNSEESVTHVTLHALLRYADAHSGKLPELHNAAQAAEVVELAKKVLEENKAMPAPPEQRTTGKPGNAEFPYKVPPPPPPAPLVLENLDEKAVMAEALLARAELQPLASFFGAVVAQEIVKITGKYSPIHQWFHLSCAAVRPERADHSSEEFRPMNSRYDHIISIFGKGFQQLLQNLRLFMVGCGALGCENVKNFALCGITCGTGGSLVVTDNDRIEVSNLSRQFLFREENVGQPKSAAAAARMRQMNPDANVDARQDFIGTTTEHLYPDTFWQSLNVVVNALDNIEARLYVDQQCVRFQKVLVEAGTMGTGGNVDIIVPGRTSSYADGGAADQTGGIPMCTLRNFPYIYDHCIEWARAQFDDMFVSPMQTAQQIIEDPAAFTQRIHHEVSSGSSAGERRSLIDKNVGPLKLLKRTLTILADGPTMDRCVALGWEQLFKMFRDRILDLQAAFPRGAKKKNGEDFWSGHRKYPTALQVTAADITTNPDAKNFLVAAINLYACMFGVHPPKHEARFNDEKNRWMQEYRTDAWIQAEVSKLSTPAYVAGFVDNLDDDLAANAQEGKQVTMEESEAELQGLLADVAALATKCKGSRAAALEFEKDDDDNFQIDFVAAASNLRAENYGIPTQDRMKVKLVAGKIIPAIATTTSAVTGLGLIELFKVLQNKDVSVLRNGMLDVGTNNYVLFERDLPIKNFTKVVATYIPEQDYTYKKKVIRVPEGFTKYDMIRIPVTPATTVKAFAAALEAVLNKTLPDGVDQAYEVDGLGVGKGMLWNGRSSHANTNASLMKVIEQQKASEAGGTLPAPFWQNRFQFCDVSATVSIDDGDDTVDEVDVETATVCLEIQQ
The test can be described thus: Leishmania donovani Ubiquitin Activating Enzyme (LdE1). The settings on record: 30 µM. The test is classed as functional.

Test [3] addresses T2, Aspartate--tRNA(Asp/Asn) ligase (Mycobacterium tuberculosis (strain ATCC 25618 / H37Rv)) (UniProt P9WFW3).
T2 sequence (whole entry): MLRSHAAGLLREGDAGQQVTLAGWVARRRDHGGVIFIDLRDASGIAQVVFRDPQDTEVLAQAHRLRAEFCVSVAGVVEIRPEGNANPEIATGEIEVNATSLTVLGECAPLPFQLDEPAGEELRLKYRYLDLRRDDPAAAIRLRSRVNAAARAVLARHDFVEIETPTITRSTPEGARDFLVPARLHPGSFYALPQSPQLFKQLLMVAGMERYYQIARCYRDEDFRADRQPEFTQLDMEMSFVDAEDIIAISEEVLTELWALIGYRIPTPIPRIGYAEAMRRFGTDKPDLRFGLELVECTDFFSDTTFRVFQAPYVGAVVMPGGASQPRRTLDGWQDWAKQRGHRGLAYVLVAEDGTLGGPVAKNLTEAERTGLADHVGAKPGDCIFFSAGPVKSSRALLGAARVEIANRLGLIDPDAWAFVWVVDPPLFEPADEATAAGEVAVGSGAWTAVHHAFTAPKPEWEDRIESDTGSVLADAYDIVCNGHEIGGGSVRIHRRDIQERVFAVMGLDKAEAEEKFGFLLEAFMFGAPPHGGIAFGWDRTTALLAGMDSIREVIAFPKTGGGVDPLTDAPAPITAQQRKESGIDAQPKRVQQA
As to the kind of experiment: Assay for Asp RNA synthetase-1 from Mycobacterium tuberculosis. The format is functional. Particulars: 30 µM.

The target of test [4] is AMP-activated protein kinase, AMPK (Homo sapiens) (UniProt P54646+O43741+P54619+Q9UGJ0+Q9Y478+Q13131+Q9UGI9). The test can be described thus: AMP-dependent Kinase enzyme assay. An in vitro enzyme assay that detects ADP turnover that is directly proportional to AMPK activity. This uses naive AMPK that is activated during the assay with MK-8722. The test is classed as functional. Particulars: 30 µM.

The target in test [5] is Sialic acid-binding Ig-like lectin 9 (Homo sapiens) (UniProt Q9Y336). As to the kind of experiment: Hs-Siglec9 ALPHAscreen SOP 20170721. The settings on record: 10 µM.
Sialic acid-binding Ig-like lectin 9 (Homo sapiens), sequence (Q9Y336 whole entry): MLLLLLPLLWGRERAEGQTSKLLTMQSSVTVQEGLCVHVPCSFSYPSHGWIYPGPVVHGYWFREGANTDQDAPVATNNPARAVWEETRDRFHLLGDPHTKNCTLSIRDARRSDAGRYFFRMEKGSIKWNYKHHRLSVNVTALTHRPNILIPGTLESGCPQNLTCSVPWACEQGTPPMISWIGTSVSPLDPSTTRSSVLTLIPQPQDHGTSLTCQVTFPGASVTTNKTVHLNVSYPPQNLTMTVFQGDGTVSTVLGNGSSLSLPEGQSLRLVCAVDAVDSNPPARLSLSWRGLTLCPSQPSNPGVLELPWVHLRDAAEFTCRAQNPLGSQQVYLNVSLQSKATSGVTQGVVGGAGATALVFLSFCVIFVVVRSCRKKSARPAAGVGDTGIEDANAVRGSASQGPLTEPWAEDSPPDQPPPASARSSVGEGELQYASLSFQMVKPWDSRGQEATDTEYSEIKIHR
For test [6], the system named is Trypanosoma cruzi. As to the kind of experiment: Trypanosoma cruzi phosphomannomutase and mannose-1-phosphate guanylyltransferase assay. The test is classed as functional. The settings on record: 10 µM.
The target of test [7] is T3, Arginase-2, mitochondrial (Homo sapiens) (UniProt P78540).
T3 sequence (whole entry): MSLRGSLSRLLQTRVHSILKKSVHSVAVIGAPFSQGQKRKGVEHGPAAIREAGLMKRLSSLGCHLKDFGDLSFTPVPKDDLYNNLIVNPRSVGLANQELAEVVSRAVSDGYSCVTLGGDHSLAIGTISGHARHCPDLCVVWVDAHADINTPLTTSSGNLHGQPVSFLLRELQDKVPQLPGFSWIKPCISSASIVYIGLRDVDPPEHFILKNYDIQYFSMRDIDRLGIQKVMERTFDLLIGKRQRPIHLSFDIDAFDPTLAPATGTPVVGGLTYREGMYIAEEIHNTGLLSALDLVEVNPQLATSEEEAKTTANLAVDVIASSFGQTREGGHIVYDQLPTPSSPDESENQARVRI
As to the kind of experiment: in vitro enzyme assay to detect the production of urea directly proportional to the activity of Arginase II. Also: in the data most compounds retested in dose-response had high values. The test is classed as functional. The settings on record: 33.3 µM.

For test [8], the target named is T4, Proteasome subunit beta (Trypanosoma cruzi) (UniProt O96673).
T4 sequence (whole entry): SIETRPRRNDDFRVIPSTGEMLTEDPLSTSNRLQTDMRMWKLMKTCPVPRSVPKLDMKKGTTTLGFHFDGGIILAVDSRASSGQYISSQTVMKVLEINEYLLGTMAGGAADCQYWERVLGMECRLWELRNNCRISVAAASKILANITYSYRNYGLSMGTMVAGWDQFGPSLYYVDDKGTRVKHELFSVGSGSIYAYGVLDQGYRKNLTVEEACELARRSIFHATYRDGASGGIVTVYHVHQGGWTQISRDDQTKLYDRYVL
As to the kind of experiment: Trypanosoma cruzi proteasome chymotrypsin-like activity (TcProtChymo) assay. Also: in the data most compounds retested in dose-response had high values. The format is functional. Particulars: 9.37 µM.

Test [9] is filed under the species Homo sapiens. As to the kind of experiment: To identify inhibition of the IFN signalling (Jak-Stat) pathway via expression of an eGFP reporter gene under the control of an IFN-stimulated response element (ISRE) containing MxA promoter. The format is functional. Particulars: 30 µM. For orientation: A reporter such as luciferase makes a cellular process visible.

Test [10] has as its target Shiga toxin 2 (Escherichia coli O157:H7) (UniProt P09385+P09386). The test can be described thus: E. coli 0.157:H7 Shiga Toxin SOP - stx2 screening assay. The format is functional. The settings on record: 30 µM.
The target in test [11] is T5, Tyrosyl-tRNA synthetase, putative (Trypanosoma cruzi (strain CL Brener)) (UniProt Q4DSP6).
T5 sequence (whole entry): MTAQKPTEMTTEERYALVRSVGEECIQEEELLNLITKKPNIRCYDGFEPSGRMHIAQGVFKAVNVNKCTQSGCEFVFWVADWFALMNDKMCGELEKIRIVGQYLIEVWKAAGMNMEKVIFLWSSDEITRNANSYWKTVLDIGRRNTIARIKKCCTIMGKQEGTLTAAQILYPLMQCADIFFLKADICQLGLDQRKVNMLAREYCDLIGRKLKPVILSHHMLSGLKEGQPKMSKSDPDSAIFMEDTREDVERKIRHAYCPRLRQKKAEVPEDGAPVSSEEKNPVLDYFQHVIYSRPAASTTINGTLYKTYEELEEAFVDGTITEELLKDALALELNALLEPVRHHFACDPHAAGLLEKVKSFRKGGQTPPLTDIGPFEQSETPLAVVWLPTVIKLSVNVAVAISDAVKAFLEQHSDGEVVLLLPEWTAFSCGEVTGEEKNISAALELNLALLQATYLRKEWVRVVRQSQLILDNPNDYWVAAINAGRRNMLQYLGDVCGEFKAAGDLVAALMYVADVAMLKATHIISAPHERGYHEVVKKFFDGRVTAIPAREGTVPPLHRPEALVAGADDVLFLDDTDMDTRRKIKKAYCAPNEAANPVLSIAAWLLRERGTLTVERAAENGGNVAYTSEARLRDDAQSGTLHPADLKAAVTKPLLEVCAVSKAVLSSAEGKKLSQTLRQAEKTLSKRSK
As to the kind of experiment: Trypanosoma cruzi tyrosyl tRNA synthetase (TcYRS) _High Tyrosine SOP. Also: in the data most compounds retested in dose-response had high values. The format is functional. Particulars: 30 µM.

In test [12] the target is T5, Tyrosyl-tRNA synthetase, putative (Trypanosoma cruzi (strain CL Brener)). The test can be described thus: Trypanosoma cruzi tyrosyl tRNA synthetase (TcYRS) SOP. The format is functional. The settings on record: 30 µM.
For test [13], the target named is Chromo domain-containing protein 1 (Saccharomyces cerevisiae (strain ATCC 204508 / S288c) (Baker's yeast)) (UniProt P32657). As to the kind of experiment: ScCHD-1 Enzyme Inhibition Assay. Also: in the data most compounds retested in dose-response had high values. The test is classed as functional. The settings on record: 30 µM.
Chromo domain-containing protein 1 (Saccharomyces cerevisiae (strain ATCC 204508 / S288c) (Baker's yeast)), sequence (P32657 whole entry, the tested form may be a part): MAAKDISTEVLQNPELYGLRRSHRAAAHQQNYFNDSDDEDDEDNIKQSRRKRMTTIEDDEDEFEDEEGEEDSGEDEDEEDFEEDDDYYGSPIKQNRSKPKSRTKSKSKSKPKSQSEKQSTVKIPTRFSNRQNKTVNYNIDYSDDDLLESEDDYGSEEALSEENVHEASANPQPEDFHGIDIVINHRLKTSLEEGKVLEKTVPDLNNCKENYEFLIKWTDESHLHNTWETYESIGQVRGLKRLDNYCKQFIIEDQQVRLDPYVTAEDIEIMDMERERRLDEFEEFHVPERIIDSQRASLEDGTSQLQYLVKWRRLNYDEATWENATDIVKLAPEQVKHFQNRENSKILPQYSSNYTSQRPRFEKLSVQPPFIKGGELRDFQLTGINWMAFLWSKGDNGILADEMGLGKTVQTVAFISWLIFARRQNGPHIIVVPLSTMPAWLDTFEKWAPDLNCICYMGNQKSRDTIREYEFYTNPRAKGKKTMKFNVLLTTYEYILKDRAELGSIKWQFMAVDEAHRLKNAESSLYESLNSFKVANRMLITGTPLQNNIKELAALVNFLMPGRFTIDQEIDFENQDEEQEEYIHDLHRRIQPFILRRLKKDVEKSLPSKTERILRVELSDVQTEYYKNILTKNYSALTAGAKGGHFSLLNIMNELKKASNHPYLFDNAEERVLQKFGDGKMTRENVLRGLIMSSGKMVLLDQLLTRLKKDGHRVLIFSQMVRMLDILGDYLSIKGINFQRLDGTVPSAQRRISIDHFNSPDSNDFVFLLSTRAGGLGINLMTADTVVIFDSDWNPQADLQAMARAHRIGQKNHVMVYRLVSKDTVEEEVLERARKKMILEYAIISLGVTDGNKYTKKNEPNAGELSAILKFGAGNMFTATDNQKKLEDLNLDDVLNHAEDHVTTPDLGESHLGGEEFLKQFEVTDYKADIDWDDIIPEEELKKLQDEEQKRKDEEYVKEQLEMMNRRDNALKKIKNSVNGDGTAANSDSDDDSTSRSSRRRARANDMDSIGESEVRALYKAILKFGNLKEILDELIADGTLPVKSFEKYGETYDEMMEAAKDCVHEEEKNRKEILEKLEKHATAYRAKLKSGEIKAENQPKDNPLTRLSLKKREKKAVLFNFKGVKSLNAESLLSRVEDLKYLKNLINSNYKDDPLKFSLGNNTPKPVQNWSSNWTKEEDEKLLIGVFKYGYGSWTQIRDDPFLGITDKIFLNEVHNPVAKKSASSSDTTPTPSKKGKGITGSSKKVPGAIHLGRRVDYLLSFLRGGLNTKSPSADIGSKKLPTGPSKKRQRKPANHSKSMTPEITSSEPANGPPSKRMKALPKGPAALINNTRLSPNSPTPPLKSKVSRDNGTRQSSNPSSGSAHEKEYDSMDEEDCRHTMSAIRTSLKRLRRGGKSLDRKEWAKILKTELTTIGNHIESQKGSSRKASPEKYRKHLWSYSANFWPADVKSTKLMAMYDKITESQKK

For some assays here: Potency and affinity values are given separately.

Protein translocase subunit SecA (Escherichia coli (strain K12)), sequence (P10408 whole entry): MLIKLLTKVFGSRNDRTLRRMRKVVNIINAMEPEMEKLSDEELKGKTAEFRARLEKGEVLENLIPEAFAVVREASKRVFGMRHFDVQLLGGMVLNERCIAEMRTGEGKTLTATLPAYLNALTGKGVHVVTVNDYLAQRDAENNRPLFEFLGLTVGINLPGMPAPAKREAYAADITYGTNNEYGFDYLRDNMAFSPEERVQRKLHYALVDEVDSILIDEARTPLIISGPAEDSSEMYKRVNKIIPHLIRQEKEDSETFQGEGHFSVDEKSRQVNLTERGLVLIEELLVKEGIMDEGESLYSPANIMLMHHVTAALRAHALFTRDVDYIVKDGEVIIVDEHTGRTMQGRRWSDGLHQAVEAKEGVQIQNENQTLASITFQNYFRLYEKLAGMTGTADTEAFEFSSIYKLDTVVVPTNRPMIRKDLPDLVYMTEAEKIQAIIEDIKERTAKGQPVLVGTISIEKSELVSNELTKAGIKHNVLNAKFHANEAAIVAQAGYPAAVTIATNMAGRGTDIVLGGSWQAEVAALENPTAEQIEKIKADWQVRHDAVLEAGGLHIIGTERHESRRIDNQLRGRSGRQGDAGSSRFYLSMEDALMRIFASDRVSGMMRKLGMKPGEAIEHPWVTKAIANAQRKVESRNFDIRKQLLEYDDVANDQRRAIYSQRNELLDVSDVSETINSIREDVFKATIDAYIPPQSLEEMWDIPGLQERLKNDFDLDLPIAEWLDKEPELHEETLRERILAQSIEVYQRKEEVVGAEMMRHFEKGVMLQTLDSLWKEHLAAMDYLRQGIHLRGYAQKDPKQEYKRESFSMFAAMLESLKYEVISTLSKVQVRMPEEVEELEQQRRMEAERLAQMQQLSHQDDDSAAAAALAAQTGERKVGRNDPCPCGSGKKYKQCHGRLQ

As for `COc1ccc(-c2n[nH]cc2C2SCC(=O)Nc3[nH]ncc32)cc1` (stereo not given), the Percent Effect in test [1] was -3.63%; in test [2], 0%; in test [3] it was 0.479%; in test [4], 21.7%; in test [5] it was 3.15%; in [6], -3.41%. Besides, the Percent Effect in test [7] was -17.8%; in test [8], 14.9%; in [9], 16.2%; in test [10], -3.31%; in test [11], 2.13%; in test [12], 7.79%. The Percent Effect in test [13] stood at 0.161%.

As for `O=C1NC2(CCNCC2)CC1c1cccnc1` (stereo not given), the Percent Effect is -0.858% in test [1]; 10.7% in test [2]; -1.51% in test [3]; 15.3% in test [4]; -10.1% in test [5]; -6.89% in test [6]. For the same molecule, the Percent Effect was 2.1% in test [7]; 8.55% in [8]; 13.1% in [9]; -1.63% in [10]; 4.25% in [11]; 8.97% in [12]. For the same molecule, the Percent Effect in [13] is -2.26%.

As for `Cc1n[nH]c2c1C(c1ccsc1)SCC(=O)N2` (stereo not given), the Percent Effect in test [1] is 0.859%; in [2] it was 15.6%; in [3], 6.57%; in test [4] it was 7.18%; in test [5], -13.4%; in test [6], -4.24%. Besides, the Percent Effect came to 0.645% in test [7]; 16% in test [8]; 19.9% in [9]; 1.07% in test [10]; 5.29% in test [11]; 6.41% in test [12]. Further, the Percent Effect in [13] was -7.85%.

For the molecule `CNC(=O)CN1CCOCC2(CCCN(Cc3cccnc3)C2)C1` (stereo not given), the Percent Effect in test [1] was -1.67%; in test [2], -2.7%; in test [3], 2.13%; in test [4], 2.03%; in test [5], -2.12%; in test [6], -4.1%. In addition, the Percent Effect in test [7] was -0.833%; in test [8] it was 0.93%; in test [9], -2.53%; in test [10], -22.5%; in test [11], 6.93%; in [12] it was 1.22%. In test [13], the Percent Effect was determined as 3.52%.

For the molecule `CC(Cc1c(F)cccc1F)NC(=O)Nc1cnn(CC(N)=O)c1` (stereo not given), the Percent Effect is -4.08% in test [1]; 21.5% in test [2]; -0.509% in test [3]; -1.23% in [4]; -0.0747% in test [5]; 0.513% in test [6]. The Percent Effect in test [7] is -1.07%; in test [8], 19.7%; in test [9], 15%; in test [10], -36.4%; in test [11] it was 3.12%; in [12] it was 17.7%. For the same molecule, the Percent Effect in test [13] is -23.1%.

(Values after ChEMBL document CHEMBL3988442, “University of Dundee, Small-Polar-MMV Screening Library” (2021).)
